Activity calls are given as the source filed them. No rule for the calls is given here.

The values below come from PubChem BioAssay.

This assay deals with Pantothenate synthetase (Mycobacterium tuberculosis (strain ATCC 25618 / H37Rv)) (UniProt P9WIL5). The assay can be described thus: Recombinant Mtb pantothenate synthetase (PanC) inhibitors, coupled enzyme, confirmatory (AID 375).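 Also: 0% = full reaction with vehicle and 100% = no enzyme background.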 The conditions noted are these: coupled enzyme assay; at 10 µM, active compounds read high.
Sequence of Pantothenate synthetase (Mycobacterium tuberculosis (strain ATCC 25618 / H37Rv)) (P9WIL5 whole entry, looked up): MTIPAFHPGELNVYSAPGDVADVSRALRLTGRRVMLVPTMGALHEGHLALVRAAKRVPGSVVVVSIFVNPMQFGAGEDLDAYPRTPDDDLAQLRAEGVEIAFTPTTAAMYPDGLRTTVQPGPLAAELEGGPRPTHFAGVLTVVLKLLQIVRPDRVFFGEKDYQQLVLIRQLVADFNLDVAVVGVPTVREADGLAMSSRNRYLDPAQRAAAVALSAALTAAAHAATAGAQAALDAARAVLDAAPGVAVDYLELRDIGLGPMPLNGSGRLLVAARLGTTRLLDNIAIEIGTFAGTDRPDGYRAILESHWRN
`O=C(CSc1nnnn1-c1ccc(Cl)cc1)NC(=O)Nc1ccc2c(c1)OCCO2`: the inhibition is 2% (inactive).

Turning to `COc1ccc(C)cc1NC(=O)COCC(=O)O`, the inhibition was 0% (inactive).

Consider `CCCCn1c(SCC(=O)Nc2cc(C)on2)nnc1-c1cccnc1`, for which the inhibition is 0% (inactive).

As for `Cn1c(=O)c2c(nc(CN3CCCCC3)n2CCCc2ccccc2)n(C)c1=O`, the inhibition was 2% (inactive).

Consider `COc1cccc(C(=O)Nc2c(C(N)=O)oc3ccccc23)c1`, for which the inhibition is 0% (inactive).

Regarding `COC(=O)CCn1nnc(-c2ccc(C)cc2)n1`, the inhibition was 1% (inactive).

On to `C=C(C)Cn1c(-c2ccccc2)nc2ccccc21`, for which the inhibition was 0% (inactive).

`Cc1c(C(=O)NCCC2=CCCCC2)oc2ccc(S(=O)(=O)N3CCC4(CC3)OCCO4)cc12`: the inhibition is 0% (inactive).

Regarding `Nn1c(SCC(=O)Nc2ccc3c(c2)OCO3)nnc1C1CC1`, the inhibition was 4% (inactive).

Consider `COc1cc(C2C(C#N)=C(N)OC3=C2C(=O)CC(C)(C)C3)ccc1OC(=O)N1CCOCC1` (configuration not stated), for which the inhibition was 5% (inactive).

`COc1ccc(-c2nc(N3CCCC3)[nH]c(=O)c2C#N)cc1`: the inhibition is 0% (inactive).

`Cc1ccnc(NS(=O)(=O)c2ccc(NC(=O)Cc3cccs3)cc2)n1`: the inhibition was 3% (inactive).

For the compound `CCOc1ccc(-c2nnn(CC(=O)N3CCN(c4ccc(F)cc4)CC3)n2)cc1OCC`, the inhibition is 0% (inactive).

As for `O=C(NC1(C(=O)NC2CCCCC2)CCCCC1)c1ccc2c(c1)OCO2`, the inhibition is 3% (inactive).

Turning to `O=c1cc(CSc2nnnn2-c2ccccc2)nc2scc(-c3ccccc3)n12`, the inhibition is 3% (inactive).

As to `Cc1ccc(-c2cc(C(=O)NCCN3CCOCC3)no2)cc1`, the inhibition was 3% (inactive).

Regarding `COc1ccc(C2C(C(=O)c3sc(C)nc3C)=C(O)C(=O)N2CCN(C)C)cc1` (configuration not stated), the inhibition was 9% (inactive).
